# Sampled rows, rich in hits. Any-hit rate of the full collection: about 3.6%.
# Pf apPOL inh: Pf-apPOL DNA polymerase inhibition; actives 0.25% (n = 210,000); Recombinant Pf-apPOL, molecular beacon fluorescence, 1.5 h; inhibition, % at 10 µM
# mHTT-CaM PPI inh: inhibitors of human mutant huntingtin-calmodulin interaction | AID 1671202 | inhibition, % at 15 µM | actives 3.6% (n = 190,000) | AlphaScreen His-mHTT/GST-CaM binding, luminescence
# A number is an active result; 0 = inactive; - = no result shown; ! = a repeat was not active. Rule as the data show it: active = inhibition above about 50%; inactive = the rest.
SMILES,Pf apPOL inh,mHTT-CaM PPI inh
Cc1c(C(=O)N2CCN(C)CC2)c(C2CC2)nn1-c1ccc(Cl)c(Cl)c1,0,56.4
O=C1CCCC2=C1C(c1ccncc1)n1nc(-c3cccc(Cl)c3)nc1N2 (stereo not given),0,55
COc1ccc(C(NC(=O)c2ccccc2)NC(=O)c2ccccc2)c(OC)c1,0,0
Cc1ccc(C2=NOC(CN(C)C(=O)c3ccccc3F)C2)cc1 (stereo not given),0,0
Cc1ccc(NC2=CC(=NS(=O)(=O)c3ccc(F)cc3)c3ccccc3C2=O)cc1,0,88
COc1cccc(NC(=O)C2CC(=O)N(c3ccc4c(c3)CCN4C(=O)C3CCC3)C2)c1 (stereo not given),0,0
CCN(Cc1ccncc1)C(=O)c1ccc(-c2cccc(Cl)c2)s1,0,74.6
CCCc1cc(C2CCCN2Cc2cc(Br)ccc2O)no1 (stereo not given),0,0
Cc1ccc(-c2cc(O)cc3sc(=O)oc23)cc1C,0,79.0
COc1ccc(C2C(C#N)=C(N)Oc3n[nH]c(C)c32)cc1COc1cccc(Cl)c1 (stereo not given),0,69.0
COc1ccc(Cl)cc1NC(=O)N1CCC2(CC1)Nc1cc(F)ccc1-n1cccc12,0,55
c1ccc(-c2ccc(C3CC(c4cccs4)n4ncnc4N3)cc2)cc1 (stereo not given),0,55
O=C(NC1CCCCC1)c1ccc(-c2cnc(N3CCCC3)nc2)cc1,0,0
O=C1NC(=O)C2C3C=CC(C3=C(c3ccccc3)c3ccccc3)C12 (stereo not given),0,57
CC1CCN(CCNc2ccc(-c3nc(-c4ccc(F)cc4)no3)cn2)CC1,0,50.9
O=C(NCc1ccc(F)cc1)c1ccc(-n2nc(N3CCCC3)ccc2=O)cc1,0,0
Cc1cc(C(=O)Nc2nc3c(s2)CN(C(=O)CSc2ccc(F)cc2)CC3)no1,0,0
C=CCn1ccc2ccn(Cc3nc(Cc4ccccc4)no3)c(=O)c21,0,0
CCc1ccc(NC(=O)N2CCC(n3c(-c4ccco4)nc4cccnc43)C2)cc1 (stereo not given),0,51
COCCCN1COc2ccc3c(C)c(-c4ccccc4)c(=O)oc3c2C1,0,0
Cn1c(N2CCC(C(=O)NCc3cccs3)CC2)cc(=O)n(C)c1=O,0,0
CCN1CCN(Cc2c(O)ccc3c2OC(=Cc2c[nH]c4ccccc24)C3=O)CC1,0,54
CN(c1ccc(F)cc1)S(=O)(=O)c1ccc2[nH]cc(C(=O)O)c(=O)c2c1,0,0
c1ccc(-c2csc(Nc3ncccn3)n2)nc1,0,98
CN(C)c1ncncc1N1CCC(C(=O)N2CCN(C3CCCCC3)CC2)CC1,0,0
SMILES,Pf apPOL inh,mHTT-CaM PPI inh
COc1ccccc1CC(=O)N1CCc2c(c(CO)nn2C)C1,0,0
CC1C=C[C@@H]2[C@H](C1)C(=O)N(Cc1ccccc1)[C@H]2c1ccccc1Br (stereo not given in full),0,0
O=C(COc1ccccc1)NC(c1ccc([N+](=O)[O-])cc1)c1cc(Cl)c2cccnc2c1O (stereo not given),0,0
O=C(NCc1ccc(F)c(Cl)c1)C1CCN(c2cncnc2N2CCOCC2)CC1,0,0
Cc1ccc(C)c(S(=O)(=O)N=C2C=C(Br)C(=O)c3ccccc32)c1,0,0
O=C1CCC(=O)N1c1nc2n(n1)C(c1ccccc1)C=C(c1ccc(Cl)cc1)N2 (stereo not given),0,77
CCCCCC(=O)Nc1ncc2c(n1)CC(c1cc(OC)c(OC)c(OC)c1)CC2=O (stereo not given),81.7,0
NC1=NNC(c2ccccc2)=CS1,0,53
Cc1ccc(C(=O)N2CCC(n3c(-c4ccco4)nc4cccnc43)C2)cc1 (stereo not given),0,0
COc1cc(OC)cc(-c2nc3n(n2)C(c2ccc(F)cc2)C2=C(CCCC2=O)N3)c1 (stereo not given),0,56.8
CS(=O)(=O)N1CCN(C(=O)C2(c3ccccc3)CCOCC2)CC1,0,0
O=C(c1ccc(S(=O)(=O)N2CCCCC2)cc1)N1CCCCC1,0,0
Cc1cc(C)c(C)c(S(=O)(=O)N2CCN(c3nc4ccncc4n(C)c3=O)CC2)c1C,0,0
Cn1ncc(C(=O)ON=C(N)c2ccccc2)c1-n1cccc1,0,-
Nc1ccc2[nH]c3ccccc3c2c1,0,99
COc1ccc(C2C(C(=O)Nc3ccccn3)CCC(=O)N2c2ccc(OC)cc2)cc1 (stereo not given),0,0
O=C(c1cccc(Br)c1)N1N=C(C(F)(F)F)CC1(O)c1ccc(Cl)cc1 (stereo not given),0,0
Fc1ccc(Cc2nc(-c3ccc4nncn4c3)no2)cc1,0,0
Cc1ccccc1C1CN(C(=O)c2ccc3c(c2)OCO3)CC1C(=O)NCC(C)C (stereo not given),0,0
CSc1ccccc1C(=O)N(C(=O)N1CCCCC1)c1ccccc1,0,0
Cc1cc(=O)[nH]c(-c2ccccc2)n1,0,-
COc1cccc(CC(=O)N2CCC(Cc3nc4cccnc4n3CC(C)C)C2)c1 (stereo not given),0,0
CCCCN(C)C(=O)c1cc2c(n1C)CCN(Cc1cccc(F)c1)C2,0,0
CCOc1ccc(C(=O)N2CCN=C2N2CCC(C)CC2)cc1,0,0
Clc1ccc(CSc2nc(NCc3ccco3)c3ccccc3n2)cc1,0,0
SMILES,Pf apPOL inh,mHTT-CaM PPI inh
O=C(c1ccc(SCc2cccnc2)c([N+](=O)[O-])c1)N1CCCC1,0,0
O=C(CCCOc1ccc(Cl)cc1)Nc1nccs1,52,0
O=c1[nH]c2ccc(Cl)cc2c(-c2ccccc2)c1CN1CCCCC1,0,100
CCOc1ccc(CCNC(=O)C2CCN(c3nc4cccnc4s3)CC2)cc1,0,0
COc1ccc(C(NC(C)=O)c2cc(Cl)c3cccnc3c2O)cc1OC (stereo not given),0,100.0!
CCCc1nnc(NC(=O)C(CC)Sc2nnnn2-c2ccccc2)s1 (stereo not given),0,0
O=C(Nc1cccc(-c2ccc(N3CCCCC3)nn2)c1)c1ccccc1[N+](=O)[O-],0,0
COc1ccc(/C=C2/C(=O)N(c3ccc(Cl)c(C(=O)O)c3)N=C2C)cc1OC,0,0
CC(=O)NC(c1ccc(C)cc1)c1ccc2cccnc2c1O (stereo not given),0,100
CCCC(=O)Nc1c2c(nn1-c1ccccc1C)CSC2,0,0
O=C(Nc1cccc(Cl)c1)c1cc([N+](=O)[O-])ccc1NCCO,0,94.0
CCOc1ccc(S(=O)(=O)N=C(Nc2ccccn2)c2ccccc2)cc1,0,0
C=C(C)C1CC=C(CNc2ccc(OC)c(OC)c2)CC1 (stereo not given),0,86
Cc1ccc(NC(=O)N2CCn3cccc3C2C)cc1F (stereo not given),79,0
CCCc1nc2cccnc2n1C1CCN(C(=O)Cc2cccc(OC)c2)C1 (stereo not given),0,0
Cc1ccc(S(=O)(=O)N2CCCC(C)(C(=O)NCc3ccc(F)cc3)C2)cc1 (stereo not given),0,0
Cc1cccc2oc(-c3cc(N=Cc4cc([N+](=O)[O-])cc([N+](=O)[O-])c4O)ccc3O)nc12,0,0
CN(C)CCOc1ccc([N+](=O)[O-])cc1,0,0
COc1ccccc1C1CCN(C(=O)CSCc2cccc3ccccc23)CC1,0,-
Cn1c(=O)[nH]c(=O)c2c1nc(N1CCOCC1)n2CC(O)COc1ccc(Cl)cc1Cl (stereo not given),0,0
O=C(c1ccc(F)c(F)c1)N1CCCC(C(=O)N2CCN(c3ccccc3F)CC2)C1 (stereo not given),0,0
O=C(NCCc1c[nH]c2ccccc12)Nc1ccc(Cl)cc1,0,-
O=S(=O)(Cc1ccccc1)N1CCC(Oc2cccc(C(F)(F)F)c2)CC1,0,0
Cn1cc(-c2cc(C(F)(F)F)c3c(C4CC4)nn(C)c3n2)cn1,-,0
O=C(Nc1nc(-c2cccnc2)cs1)c1csc(-c2ccccc2)n1,0,0
Cc1ccsc1C(=O)Nc1cnc(N2CCCCC2)nc1,0,0
